Laboratory results from PubChem BioAssay (NCI).
The panel holds about 83,000 compounds, 20% with a hit somewhere; the sample as a whole holds those more often.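 Note: values are percent growth. 100 is the growth of untreated cells, values between 100 and 0 indicate rising inhibition; between -100 and 0 indicates cell death.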 Calls of active or inactive are those of the source. How the source made its calls: active means growth percent below 10; inactive means the rest.

How the values were obtained:
Experiment in all cases: NCI-60 one-dose screen, 48 h (100 = growth as untreated, 0 = no growth, -100 = all killed)
Details in all cases: 10 µM unless noted
T-47D breast = test system: T-47D breast
BT-549 breast = test system: BT-549 breast
MDA-MB-435 melanoma = test system: MDA-MB-435 melanoma
SW-620 colon = test system: SW-620 colon
MCF7 breast = test system: MCF7 breast
HCT-116 colon = test system: HCT-116 colon
HCC-2998 colon = test system: HCC-2998 colon
KM12 colon = test system: KM12 colon

Measured: growth

CCOC(=O)c1cnc(SCC)nc1SC#N
inactive: T-47D breast 80.8% | BT-549 breast 115% | MDA-MB-435 melanoma 77.5% | SW-620 colon 60% | MCF7 breast 87.7% | HCT-116 colon 64.2% | HCC-2998 colon 108% | KM12 colon 101%

COc1ccc(-c2cc(-c3cc4ccccc4oc3=O)n(-c3ccccc3)n2)cc1
inactive: T-47D breast 73.1% | BT-549 breast 75.1% | MDA-MB-435 melanoma 100% | SW-620 colon 66.6% | MCF7 breast 76% | HCC-2998 colon 103% | KM12 colon 69.3%
active: HCT-116 colon 2.14%

COc1ccc2c(c1)N(Cc1ccc(Cl)cc1)CCC2N1CCCC1=O (centres undefined)
inactive: T-47D breast 31.5% | BT-549 breast 16.1% | MDA-MB-435 melanoma 46.2% | SW-620 colon 72.1% | MCF7 breast 35.5% | HCT-116 colon 55.1% | HCC-2998 colon 49.7% | KM12 colon 50.4%

O=[N+]([O-])c1ccc(N/N=C\c2ccc(O)cc2O)nc1
inactive: T-47D breast 38.5% | BT-549 breast 38% | MDA-MB-435 melanoma 45% | SW-620 colon 56.4% | MCF7 breast 27.4% | HCT-116 colon 21.3% | HCC-2998 colon 10.6% | KM12 colon 29.2%

CC[C@H](C)[C@H](N)C(=O)O
inactive: T-47D breast 104% | BT-549 breast 108% | MDA-MB-435 melanoma 98.8% | SW-620 colon 103% | MCF7 breast 103% | HCT-116 colon 115% | HCC-2998 colon 106% | KM12 colon 99.5%

CC(C)CCSc1nc(-c2ccc(F)cc2)c(C#N)c(N2CCN(C)CC2)n1
inactive: T-47D breast 68.3% | BT-549 breast 89% | MDA-MB-435 melanoma 93.6% | SW-620 colon 90.2% | MCF7 breast 83.9% | HCT-116 colon 79% | HCC-2998 colon 97.2% | KM12 colon 91.7%

O=C(N/N=C\c1cc(Br)ccc1O)c1ccncc1
inactive: BT-549 breast 45.2% | MDA-MB-435 melanoma 64.1% | SW-620 colon 37.7% | HCT-116 colon 21% | HCC-2998 colon 42.7% | KM12 colon 25.8%
active: T-47D breast -3.65% | MCF7 breast 2.38%

C=CCOc1ccc2c(C)cc(=O)oc2c1
inactive: T-47D breast 105% | BT-549 breast 109% | MDA-MB-435 melanoma 98.3% | SW-620 colon 109% | MCF7 breast 98.2% | HCT-116 colon 105% | HCC-2998 colon 100% | KM12 colon 105%

Cc1c2c(cc3c1[nH]c1ccccc13)C=NCC2
inactive: T-47D breast 73.7% | BT-549 breast 79.6% | MDA-MB-435 melanoma 94.9% | SW-620 colon 97% | MCF7 breast 60.8% | HCC-2998 colon 96.8% | KM12 colon 87%

N=C(N)c1ccc(-c2ccc(-c3ccco3)o2)cc1F
active: T-47D breast -27.8% | MDA-MB-435 melanoma -59.1% | SW-620 colon -11.3% | MCF7 breast -13.7% | HCT-116 colon -21.2% | HCC-2998 colon -74.7% | KM12 colon 4.94%
inactive: BT-549 breast 25%

CC(C)CCC(=O)[C@@H](C)[C@H]1[C@@H](OC2OCC(O)C(O)C2NS(C)(=O)=O)C[C@H]2[C@@H]3CC=C4C[C@@H](O)CC[C@]4(C)[C@H]3CC[C@]12C (some centres undefined)
active: MDA-MB-435 melanoma 1.92%
inactive: T-47D breast 43.6% | BT-549 breast 22% | SW-620 colon 11.9% | MCF7 breast 17.1% | HCT-116 colon 24.9% | HCC-2998 colon 67.2% | KM12 colon 47%

O=[N+]([O-])c1ccc(N/N=C/c2ccccc2O)nc1
inactive: T-47D breast 24% | BT-549 breast 47.8% | MDA-MB-435 melanoma 46.8% | SW-620 colon 52.6% | MCF7 breast 16.8% | HCT-116 colon 22.3% | HCC-2998 colon 14.7% | KM12 colon 27%

CC1CCCN(CCCCOc2ccc(-c3ccc(C#N)cc3)cc2)C1 (centres undefined)
inactive: T-47D breast 79.1% | BT-549 breast 85.6% | MDA-MB-435 melanoma 99.4% | SW-620 colon 96.8% | MCF7 breast 86.4% | HCT-116 colon 87.8% | HCC-2998 colon 86.6% | KM12 colon 96.1%

Cn1c(=O)c2c(nc(N/N=C/c3ccccc3Cl)n2C)n(C)c1=O
inactive: T-47D breast 105% | BT-549 breast 102% | MDA-MB-435 melanoma 109% | SW-620 colon 108% | MCF7 breast 96.2% | HCT-116 colon 97.5% | KM12 colon 140%

CN1CCC2(CC1)N=C(SCC(=O)Nc1cnc3ccccc3c1)C(c1ccc(Br)cc1)=N2
inactive: T-47D breast 10.5% | BT-549 breast 59.4% | KM12 colon 41.6%
active: MDA-MB-435 melanoma 1.84% | SW-620 colon -6.58% | MCF7 breast -42.7% | HCT-116 colon -90.7% | HCC-2998 colon -51.3%

CN(C)CC(=O)c1ccc2cc(Br)c3ccccc3c2c1
inactive: T-47D breast 37.1% | BT-549 breast 60.2% | MDA-MB-435 melanoma 83.6% | SW-620 colon 54.7% | MCF7 breast 63.6% | HCT-116 colon 49.3% | KM12 colon 63.7%

CC(C)N(C(=S)SSC(=S)N(C(C)C)C(C)C)C(C)C
inactive: T-47D breast 86.8% | BT-549 breast 107% | MDA-MB-435 melanoma 99.6% | SW-620 colon 105% | MCF7 breast 90.3% | HCT-116 colon 96.7% | HCC-2998 colon 113% | KM12 colon 108%

CCC(=O)OCc1ccc(OC)cc1
inactive: T-47D breast 103% | BT-549 breast 104% | MDA-MB-435 melanoma 112% | SW-620 colon 111% | MCF7 breast 107% | HCT-116 colon 98.7% | KM12 colon 137%

Nc1c(C(=O)Nc2cccc(Cl)c2)sc2nc3c(cc12)C(=O)CCC3
active: MDA-MB-435 melanoma -39.1% | HCC-2998 colon 8.27%
inactive: T-47D breast 52.9% | BT-549 breast 66.4% | SW-620 colon 31.3% | MCF7 breast 16.7% | HCT-116 colon 27.4% | KM12 colon 21.6%

COc1ccc(Oc2nc(Nc3ccc(N4CCOCC4)cc3)ncc2NC(=O)Nc2cccc(OC)c2)cc1
inactive: T-47D breast 75.2% | BT-549 breast 34.3% | MDA-MB-435 melanoma 60.2% | SW-620 colon 67.5% | MCF7 breast 88.6% | HCT-116 colon 19% | HCC-2998 colon 40.3% | KM12 colon 59.2%

C=C(C)[C@@H]1CC[C@]2(C(=O)NS(=O)(=O)c3ccccc3)CC[C@]3(C)[C@H](CC[C@@H]4[C@@]5(C)CC[C@H](OC(=O)NS(=O)(=O)c6ccccc6)C(C)(C)[C@@H]5CC[C@]43C)[C@@H]12
inactive: MDA-MB-435 melanoma 12.8% | SW-620 colon 16.6%
active: T-47D breast 1.6% | BT-549 breast -0.983% | MCF7 breast 2.66% | HCT-116 colon -44.1% | HCC-2998 colon -8.69% | KM12 colon 4.05%

O=C(NCCN1CCCC1)n1cc(-c2ccncc2)c(-c2cc(O)cc(Cl)c2)n1
inactive: T-47D breast 98% | BT-549 breast 111% | MDA-MB-435 melanoma 57.3% | SW-620 colon 115% | MCF7 breast 96.2% | HCT-116 colon 75.3% | HCC-2998 colon 122% | KM12 colon 108%

C=C1C(=O)O[C@H]2[C@H]1CC/C(COC(=O)NCc1cn(C)c3ccccc13)=C\CC[C@@]1(C)O[C@@H]21
active: T-47D breast -54.1% | BT-549 breast -54.3% | MDA-MB-435 melanoma -30.4% | SW-620 colon -48.4% | MCF7 breast 3.65% | HCT-116 colon -97.2%
inactive: HCC-2998 colon 49.1% | KM12 colon 39.5%

Cc1cc(Nc2c3ccccc3nc3ccccc23)ccc1NS(C)(=O)=O
inactive: T-47D breast 45% | BT-549 breast 78.7% | MDA-MB-435 melanoma 36.8% | SW-620 colon 21.8% | MCF7 breast 27.4% | HCT-116 colon 13.7% | HCC-2998 colon 50.8% | KM12 colon 40.5%

O=C(N/N=C/c1ccc([N+](=O)[O-])cc1)c1ccccc1Nc1ccnc(C(F)(F)F)c1
inactive: T-47D breast 47.2% | BT-549 breast 87.4% | MDA-MB-435 melanoma 90.2% | MCF7 breast 95% | HCT-116 colon 76.8% | KM12 colon 87.1%
active: SW-620 colon -44.6%

CNCCCn1c2c(c3ccc(Cl)cc3c1=O)C(=O)c1cc(OC)cnc1-2
inactive: T-47D breast 40% | BT-549 breast 45.9% | MDA-MB-435 melanoma 55.8% | HCC-2998 colon 71.3% | KM12 colon 40.7%
active: SW-620 colon -63.6% | MCF7 breast -45.4% | HCT-116 colon -81.4%

CCCCCCCCCCCCCCCCCC(=O)[O][Sn]([CH2]CCC)([CH2]CCC)[CH2]CCC
active: T-47D breast -78.9% | BT-549 breast -94.3% | MDA-MB-435 melanoma -87.2% | SW-620 colon -83.6% | MCF7 breast -93.1% | HCT-116 colon -96.2% | HCC-2998 colon -99.1% | KM12 colon -96.2%

Cc1ccc2c(C)c3c(ccc4ccccc43)c[n+]2c1
inactive: BT-549 breast 37% | MDA-MB-435 melanoma 83.2% | SW-620 colon 83.1% | MCF7 breast 35.7% | HCT-116 colon 81.7% | HCC-2998 colon 72.6% | KM12 colon 28.6%
active: T-47D breast -8.02%
